Data taken from the supplement of paper PMC7366291.
Counter-ions that a name gives are not always drawn. ± gives the standard deviation or the standard deviation of the averaged measurements.

Experiments:
Conditions in all cases: 25 µM; exposure: 24-48 hpf
[1] = system: Danio rerio Tg(wt1b:EGFP) embryo, pronephros; assay: glomerular separation, fold change vs DMSO control; higher = glomeruli further apart (abnormal)
Method in brief: (§1)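 Using a Fiji macro, distances and angles were calculated from 16 reference points set by hand on maximum projections of pronephroi imaged dorsally (470 nm, 10 z-slices) in agarose-filled 96-well plates. The dechorionated Tg(wt1b:EGFP) zebrafish embryos had received 25 μM compound in 0.5% DMSO in HEPES-buffered E3 with 0.003% PTU from 24 to 48 hpf at 28.5°C. Values more than 2 SD from a feature's mean were excluded. Each feature appears as a fold change over the mean of DMSO-treated embryos from the same day.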

[2] = system: Danio rerio Tg(wt1b:EGFP) embryo, pronephros; assay: glomerular width (mean of left and right), fold change vs DMSO control; higher = wider glomerulus
Method in brief: as §1

[3] = system: Danio rerio Tg(wt1b:EGFP) embryo, pronephros; assay: fraction of imaged embryos annotated as normal kidney; higher = less nephrotoxic; extreme values may be limits of the assay
Method in brief: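 Dechorionated Tg(wt1b:EGFP) zebrafish embryos were exposed in 12-well plates to 25 μM compound in 0.5% DMSO, 5 mM HEPES-buffered E3 with 0.003% PTU, from 24 to 48 hpf at 28.5°C. Tricaine-anaesthetised larvae were oriented dorsally in agarose-filled 96-well plates, and pronephroi were imaged by widefield fluorescence (470 nm, 10 z-slices). Each embryo was manually annotated from maximum projections. The read-out is the fraction of embryos per treatment assigned to the normal-kidney category.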

[4] = system: Danio rerio Tg(wt1b:EGFP) embryo, pronephros; assay: pronephric angle neck segment to proximal convoluted tubule (mean of left and right), fold change vs DMSO control; higher = larger pronephric angle
Method in brief: as §1

Compound | glomerular separation [1] | glomerular width [2] | fraction of imaged embryos annotated as normal kidney [3] | pronephric angle neck segment [4]
OC(CCN1CCCCC1)(c1ccccc1)C1CCCCC1 (centres undefined) [Trihexyphenidyl-D,L Hydrochloride] | 0.867 ± 0.41 | 0.97 ± 0.04 | 0.833 | 0.985 ± 0.056
CN(C(=O)CN(CCO)CC(=O)N(C)C(C)(C)Cc1ccccc1)C(C)(C)Cc1ccccc1 [Oxethazaine] | 0.855 ± 0.18 | 1.1 ± 0.017 | 0.727 | 0.94 ± 0.059
CCCCN(CCCC)CCCOC(=O)c1ccc(N)cc1 [Butacaine] | 0.928 ± 0.47 | 0.939 ± 0.05 | 0.917 | 0.9912 ± 0.0092
CCCCC(O)c1ccccc1 (centres undefined) [Fenipentol] | 1.17 ± 0.29 | 0.993 ± 0.03 | 0.833 | 0.967 ± 0.017
CC1CS(=O)(=O)CCN1/N=C/c1ccc([N+](=O)[O-])o1 (centres undefined) [Nifurtimox] | 0.837 ± 0.36 | 0.986 ± 0.038 | 0.917 | 0.938 ± 0.045
NC(N)=Nc1nc(CSCC/C(N)=N/S(N)(=O)=O)cs1 [Famotidine] | 1.11 ± 0.48 | 0.98 ± 0.038 | 0.833 | 0.9801 ± 0.0036
CCCC1C(=O)N2C(N(C)C)=Nc3ccc(C)cc3N2C1=O (centres undefined) [Azapropazone] | 1.16 ± 0.34 | 0.984 ± 0.022 | 0.917 | 1.018 ± 0.0029
CCCC(=O)Nc1ccc(OCC(O)CNC(C)C)c(C(C)=O)c1 (centres undefined) [Acebutolol hydrochloride] | 1.43 ± 0.56 | 1.06 ± 0.075 | 0.75 | 0.9596 ± 0.0066
C#Cc1cccc(Nc2ncnc3cc(OCCOC)c(OCCOC)cc23)c1 [Erlotinib] | 0.768 ± 0.23 | 1.05 ± 0.03 | 0.833 | 0.994 ± 0.031
COCCOC(=O)C1=C(C)NC(C)=C(C(=O)OC/C=C/c2ccccc2)C1c1cccc([N+](=O)[O-])c1 (centres undefined) [Cilnidipine] | 3.85 ± 1.1 | 0.735 ± 0.012 | 0 | 1.248 ± 0.0032
CC[C@]12CCCN3CCc4c(n(c5ccccc45)[C@@](O)(C(=O)OC)C1)[C@@H]32 [Vincamine] | 0.967 ± 0.23 | 0.965 ± 0.01 | 0.909 | 1.05 ± 0.057
CN(C)C/C=C(/c1ccc(Br)cc1)c1cccnc1 [Zimelidine dihydrochloride monohydrate] | 0.758 ± 0.25 | 0.9778 ± 0.0056 | 0.75 | 0.971 ± 0.055
NC(=O)N1c2ccccc2C=Cc2ccccc21 [Carbamazepine] | 0.842 ± 0.19 | 0.99 ± 0.04 | 0.667 | 0.955 ± 0.025
CN(C)CCOC1=Cc2ccccc2Sc2ccc(Cl)cc21 [Zotepine] | 0.933 ± 0.24 | 0.983 ± 0.065 | 0.75 | 1.08 ± 0.11
CC(c1cc2ccccc2s1)N(O)C(N)=O (centres undefined) [Zileuton] | 1.25 ± 0.57 | 0.993 ± 0.02 | 0.667 | 1.11 ± 0.072
CC(C)(C)NC[C@@H](O)COc1cccc2c1CCCC2=O [(+) -Levobunolol hydrochloride] | 0.984 ± 0.46 | 0.935 ± 0.054 | 0.75 | 1.03 ± 0.015
CN(C)CCCN1c2ccccc2Sc2ccc(Cl)cc21 [Chlorpromazine hydrochloride] | 0.83 ± 0.37 | 1.01 ± 0.1 | 0.833 | 0.974 ± 0.024
C[C@@](Cc1ccc(O)c(O)c1)(NN)C(=O)O [Carbidopa] | 1.24 ± 0.38 | 1.0027 ± 0.00014 | 0.833 | 1.047 ± 0.0029
O=C1Cc2cc(CCN3CCN(c4nsc5ccccc45)CC3)c(Cl)cc2N1 [Ziprasidone  Hydrochloride] | 1.5 ± 0.53 | 1.03 ± 0.025 | 0.833 | 1.05 ± 0.04

Compound | glomerular separation [1] | glomerular width [2] | fraction of imaged embryos annotated as normal kidney [3] | pronephric angle neck segment [4]
CC(C(=O)O)c1cccc(Oc2ccccc2)c1 (centres undefined) [Fenoprofen calcium salt dihydrate] | 3.89 ± 1.7 | 0.88 ± 0.059 | 0 | 1.55 ± 0.027
Cc1ccc(C)c(OCCCC(C)(C)C(=O)O)c1 [Gemfibrozil] | 5.88 ± 2.2 | 0.602 ± 0.06 | 0 | 1.73 ± 0.11
CCCCc1ccc2[nH]c(NC(=O)OC)nc2c1 [Parbendazole] | 2.51 ± 0.79 | 0.5042 ± 0.0026 | 0 | 1.81 ± 0.054
COc1cc(OC)c(C(=O)CCCN2CCCC2)c(OC)c1 [Buflomedil hydrochloride] | 1.14 ± 0.33 | 1.08 ± 0.06 | 0.917 | 1.01 ± 0.053
O=C(NCCO[N+](=O)[O-])c1cccnc1 [Nicorandil] | 1.05 ± 0.44 | 0.989 ± 0.083 | 0.917 | 0.9232 ± 0.008
O=C(O)c1ccccc1C(=O)Nc1ccc(S(=O)(=O)Nc2nccs2)cc1 [Phthalylsulfathiazole] | 0.926 ± 0.31 | 1.02 ± 0.015 | 0.833 | 0.943 ± 0.071
CC(CN1c2ccccc2Sc2ccccc21)N(C)C (centres undefined) [Promethazine hydrochloride] | 0.666 ± 0.15 | 0.9984 ± 0.0084 | 0.833 | 0.994 ± 0.068
CNNCc1ccc(C(=O)NC(C)C)cc1 [Procarbazine hydrochloride] | 1.02 ± 0.24 | 0.973 ± 0.017 | 1 | 1.084 ± 0.0049
COc1cc2nc(N3CCN(C(=O)C4COc5ccccc5O4)CC3)nc(N)c2cc1OC (centres undefined) [Doxazosin mesylate] | 0.958 ± 0.6 | 0.965 ± 0.026 | 1 | 1.007 ± 0.003
Cc1c(N(C)C)c(=O)n(-c2ccccc2)n1C [Amidopyrine] | 0.645 ± 0.17 | 1 ± 0.0092 | 0.917 | 1.01 ± 0.033
CNCC[C@@H](Oc1cccc2ccccc12)c1cccs1 [(R)-Duloxetine hydrochloride] | 1.15 ± 0.49 | 1.046 ± 0.0076 | 1 | 0.986 ± 0.044
COc1ccc2c(c1)c(CC(=O)OCC(=O)O)c(C)n2C(=O)c1ccc(Cl)cc1 [Acemetacin] | 1.28 ± 0.69 | 1.04 ± 0.027 | 0.917 | 1.08 ± 0.039
CN(C)[C@@H]1C(O)=C(C(=O)NCNCCCC[C@H](N)C(=O)O)C(=O)[C@@]2(O)C(O)=C3C(=O)c4c(O)cccc4[C@@](C)(O)[C@H]3C[C@@H]12 [Lymecycline] | 1.2 ± 0.48 | 0.916 ± 0.014 | 1 | 0.97 ± 0.023
CC(C(=O)O)c1ccc(C(=O)c2ccccc2)s1 (centres undefined) [Tiaprofenic acid] | 1.58 ± 0.4 | 1.07 ± 0.067 | 0.667 | 1.03 ± 0.015
COc1ccc(C(=O)c2ccccc2O)c(O)c1 [Dioxybenzone] | 2.57 ± 1.9 | 0.84 ± 0.044 | 0.417 | 1.09 ± 0.018
CN(C)CCn1nnnc1SCC1=C(C(=O)O)N2C(=O)[C@@H](NC(=O)Cc3csc(N)n3)[C@H]2SC1 [Cefotiam hydrochloride] | 1.46 ± 0.87 | 0.929 ± 0.014 | 0.917 | 1.08 ± 0.14
CCn1cc(C(=O)O)c(=O)c2ccc(C)nc21 [Nalidixic acid sodium salt] | 1.31 ± 0.59 | 1.11 ± 0.025 | 0.25 | 1.19 ± 0.022
CC(=O)O[C@@]12CO[C@@H]1C[C@H](O)[C@@]1(C)C(=O)[C@H](O)C3=C(C)[C@@H](OC(=O)[C@H](O)[C@@H](NC(=O)OC(C)(C)C)c4ccccc4)C[C@@](O)([C@@H](OC(=O)c4ccccc4)[C@H]21)C3(C)C [Docetaxel] | 1.11 ± 0.48 | 0.978 ± 0.051 | 0.917 | 1.007 ± 0.0081
CO/N=C(\C(=O)N[C@@H]1C(=O)N2C(C(=O)O)=C(COC(C)=O)CS[C@H]12)c1csc(N)n1 [Cefotaxime sodium salt] | 0.857 ± 0.26 | 0.957 ± 0.011 | 0.909 | 0.982 ± 0.017

Compound | glomerular separation [1] | glomerular width [2] | fraction of imaged embryos annotated as normal kidney [3] | pronephric angle neck segment [4]
Nc1c2c(nc3ccccc13)CCCC2 [Tacrine hydrochloride] | 1.09 ± 0.33 | 1.01 ± 0.029 | 0.833 | 1.03 ± 0.042
Cc1c(Cl)cccc1Nc1ncccc1C(=O)O [Clonixin Lysinate] | 4.04 ± 1.5 | 0.545 ± 0.048 | 0 | 1.81 ± 0.068
CCOC1O[C@H]([C@@H](COCc2ccccc2)OCc2ccccc2)[C@H](OCc2ccccc2)[C@H]1O (some centres undefined) [Tribenoside] | 1.42 ± 0.96 | 0.865 ± 0.056 | 0.667 | 1.01 ± 0.018
CCN(CC)CCCC(C)Nc1c2ccc(Cl)cc2nc2ccc(OC)cc12 (centres undefined) [Quinacrine dihydrochloride hydrate] | 0.766 ± 0.2 | 1.01 ± 0.016 | 0.75 | 0.971 ± 0.021
C#C[C@]1(O)CC[C@H]2[C@@H]3CCC4=CC(=O)CC[C@@H]4[C@H]3CC[C@@]21CC [Norgestrel-(-)-D] | 0.798 ± 0.23 | 1.016 ± 0.0075 | 1 | 1.03 ± 0.013
CCOC(=O)[C@H](CCc1ccccc1)N[C@H]1CCc2ccccc2N(CC(=O)O)C1=O [Benazepril hydrochloride] | 0.73 ± 0.18 | 1.05 ± 0.023 | 0.75 | 0.964 ± 0.087
COc1ccc([C@@H]2Sc3ccccc3N(CCN(C)C)C(=O)[C@@H]2OC(C)=O)cc1 [Diltiazem hydrochloride] | 0.914 ± 0.32 | 1.24 ± 0.11 | 0.667 | 1.211 ± 0.0023
CC(=C(CCO)SSCC1CCCO1)N(C=O)Cc1cnc(C)nc1N (stereo in doubt) [Fursultiamine Hydrochloride] | 1.06 ± 0.24 | 0.996 ± 0.027 | 0.833 | 1.005 ± 0.0057
CN1CCCN=C1/C=C/c1cccc(O)c1 [Oxantel pamoate] | 0.88 ± 0.16 | 1.012 ± 0.0033 | 0.917 | 1.03 ± 0.034
Cc1ncc(CO)c(CO)c1O [Pyridoxine hydrochloride] | 0.838 ± 0.25 | 1.04 ± 0.019 | 1 | 1.06 ± 0.061
CN(C)CC/C=C1\c2ccccc2CSc2ccccc21 [Dosulepin hydrochloride] | 1.15 ± 0.25 | 0.981 ± 0.048 | 0.833 | 0.995 ± 0.03
CC[C@H]1OC(=O)[C@H](C)[C@@H](O[C@H]2C[C@@](C)(OC)[C@@H](O)[C@H](C)O2)[C@H](C)[C@@H](O[C@@H]2O[C@H](C)C[C@H](N(C)C)[C@H]2O)[C@](C)(OC)C[C@@H](C)C(=O)[C@H](C)[C@@H](O)[C@]1(C)O [Clarithromycin] | 0.802 ± 0.28 | 0.909 ± 0.043 | 1 | 1.06 ± 0.039
CN(C)CCCC1(c2ccc(F)cc2)OCc2cc(C#N)ccc21 (centres undefined) [Citalopram Hydrobromide] | 1.21 ± 0.7 | 0.991 ± 0.035 | 0.667 | 0.956 ± 0.032
CC(=O)Nc1ccc(OCC(O)CNC(C)C)cc1 (centres undefined) [Practolol] | 1.01 ± 0.36 | 0.986 ± 0.081 | 0.833 | 1.02 ± 0.051
C[C@@H](O[C@H]1OCCN(Cc2n[nH]c(=O)[nH]2)[C@H]1c1ccc(F)cc1)c1cc(C(F)(F)F)cc(C(F)(F)F)c1 [Aprepitant] | 0.995 ± 0.34 | 1.09 ± 0.076 | 0.667 | 1.05 ± 0.059
N[C@@H]1CCCCN(c2c(F)cc3c(=O)c(C(=O)O)cn(C4CC4)c3c2Cl)C1 [Besifloxacin hydrochloride] | 0.997 ± 0.35 | 1.02 ± 0.033 | 0.833 | 1.02 ± 0.018
COc1cc2nc(N3CCN(C(=O)c4ccco4)CC3)nc(N)c2cc1OC [Prazosin hydrochloride] | 0.618 ± 0.16 | 1 ± 0.021 | 0.917 | 1.03 ± 0.04
O=C(O[C@@H]1C[C@@H]2C[C@H]3C[C@H](C1)N2CC3=O)c1c[nH]c2ccccc12 [Dolasetron mesilate] | 0.787 ± 0.28 | 1.01 ± 0.018 | 0.75 | 0.946 ± 0.035
